Experimental data taken from ChEMBL document CHEMBL1961873, “Compounds: GSK PKIS; Assays: Nanosyn kinase panel” (2012).

Columns and labels:
[1] = target: Tyrosine-protein kinase SYK (Homo sapiens) (UniProt P43405); settings: at 1 µM
[2] = target: T1, Tyrosine-protein kinase Tec (Homo sapiens) (UniProt P42680); settings: at 0.1 µM
T1 sequence (whole entry): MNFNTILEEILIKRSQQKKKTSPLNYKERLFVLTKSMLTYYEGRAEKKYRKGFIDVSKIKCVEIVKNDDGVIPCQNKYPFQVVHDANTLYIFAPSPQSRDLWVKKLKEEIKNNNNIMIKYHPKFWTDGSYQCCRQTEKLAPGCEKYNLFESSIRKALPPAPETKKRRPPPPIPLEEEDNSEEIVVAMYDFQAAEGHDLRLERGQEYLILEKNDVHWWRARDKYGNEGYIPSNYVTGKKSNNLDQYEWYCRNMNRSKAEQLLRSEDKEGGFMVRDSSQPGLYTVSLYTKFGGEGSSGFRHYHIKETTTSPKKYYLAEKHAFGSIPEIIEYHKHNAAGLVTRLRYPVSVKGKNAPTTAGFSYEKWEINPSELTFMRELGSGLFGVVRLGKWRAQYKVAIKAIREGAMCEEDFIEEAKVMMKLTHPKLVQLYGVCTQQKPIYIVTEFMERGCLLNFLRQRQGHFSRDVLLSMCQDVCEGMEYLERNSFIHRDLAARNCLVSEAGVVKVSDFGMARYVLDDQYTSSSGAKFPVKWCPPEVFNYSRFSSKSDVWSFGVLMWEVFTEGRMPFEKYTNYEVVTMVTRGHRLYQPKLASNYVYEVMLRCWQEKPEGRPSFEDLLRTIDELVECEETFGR

[3] = target: T1, Tyrosine-protein kinase Tec (Homo sapiens); settings: at 1 µM
[4] = target: Angiopoietin-1 receptor (Homo sapiens) (UniProt Q02763); settings: at 0.1 µM
[5] = target: Angiopoietin-1 receptor (Homo sapiens) (UniProt Q02763); settings: at 1 µM
[6] = target: T2, Non-receptor tyrosine-protein kinase TNK1 (Homo sapiens) (UniProt Q13470); settings: at 0.1 µM
T2 sequence (whole entry): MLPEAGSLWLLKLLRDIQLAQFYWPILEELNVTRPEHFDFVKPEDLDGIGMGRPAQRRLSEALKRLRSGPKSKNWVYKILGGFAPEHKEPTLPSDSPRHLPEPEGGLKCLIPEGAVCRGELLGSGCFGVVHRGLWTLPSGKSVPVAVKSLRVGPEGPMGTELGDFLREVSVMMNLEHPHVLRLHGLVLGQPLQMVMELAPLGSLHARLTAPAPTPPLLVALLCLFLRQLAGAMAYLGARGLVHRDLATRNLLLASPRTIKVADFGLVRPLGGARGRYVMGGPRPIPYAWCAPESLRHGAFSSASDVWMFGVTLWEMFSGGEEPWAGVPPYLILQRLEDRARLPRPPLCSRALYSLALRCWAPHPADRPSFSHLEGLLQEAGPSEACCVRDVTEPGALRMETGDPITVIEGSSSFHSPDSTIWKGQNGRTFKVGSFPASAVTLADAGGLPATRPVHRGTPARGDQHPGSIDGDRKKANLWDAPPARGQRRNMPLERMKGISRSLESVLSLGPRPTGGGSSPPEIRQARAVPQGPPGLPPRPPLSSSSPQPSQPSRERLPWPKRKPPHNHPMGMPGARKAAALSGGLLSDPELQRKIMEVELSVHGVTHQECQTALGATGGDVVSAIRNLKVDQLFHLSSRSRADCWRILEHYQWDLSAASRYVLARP

[7] = target: T2, Non-receptor tyrosine-protein kinase TNK1 (Homo sapiens); settings: at 1 µM
[8] = target: Activated CDC42 kinase 1 (Homo sapiens) (UniProt Q07912); settings: at 0.1 µM
[9] = target: Activated CDC42 kinase 1 (Homo sapiens) (UniProt Q07912); settings: at 1 µM
[10] = target: High affinity nerve growth factor receptor (Homo sapiens) (UniProt P04629); settings: at 0.1 µM
[11] = target: High affinity nerve growth factor receptor (Homo sapiens) (UniProt P04629); settings: at 1 µM
[12] = target: BDNF/NT-3 growth factors receptor (Homo sapiens) (UniProt Q16620); settings: at 0.1 µM
[13] = target: BDNF/NT-3 growth factors receptor (Homo sapiens) (UniProt Q16620); settings: at 1 µM
[14] = target: NT-3 growth factor receptor (Homo sapiens) (UniProt Q16288); settings: at 0.1 µM
[15] = target: NT-3 growth factor receptor (Homo sapiens) (UniProt Q16288); settings: at 1 µM
[16] = target: T3, Tyrosine-protein kinase TXK (Homo sapiens) (UniProt P42681); settings: at 0.1 µM
T3 sequence (whole entry): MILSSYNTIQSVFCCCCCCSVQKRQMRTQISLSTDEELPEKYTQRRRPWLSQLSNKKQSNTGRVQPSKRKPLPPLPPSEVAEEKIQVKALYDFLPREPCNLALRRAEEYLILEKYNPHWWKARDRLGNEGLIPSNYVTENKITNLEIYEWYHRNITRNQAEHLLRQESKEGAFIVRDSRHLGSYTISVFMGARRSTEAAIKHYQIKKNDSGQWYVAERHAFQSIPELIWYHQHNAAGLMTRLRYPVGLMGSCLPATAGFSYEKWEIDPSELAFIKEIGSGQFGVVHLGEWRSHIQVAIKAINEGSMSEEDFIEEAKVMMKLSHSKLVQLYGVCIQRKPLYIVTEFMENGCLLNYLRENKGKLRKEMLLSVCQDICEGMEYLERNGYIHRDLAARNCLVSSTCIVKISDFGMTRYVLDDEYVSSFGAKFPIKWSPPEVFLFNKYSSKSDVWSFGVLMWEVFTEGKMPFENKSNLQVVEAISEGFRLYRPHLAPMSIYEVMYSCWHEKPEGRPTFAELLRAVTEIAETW

[17] = target: T3, Tyrosine-protein kinase TXK (Homo sapiens); settings: at 1 µM
[18] = target: Non-receptor tyrosine-protein kinase TYK2 (Homo sapiens) (UniProt P29597); settings: at 0.1 µM;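 also: each value is a mean of the inhibition readings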
[19] = target: T4, Dual specificity protein kinase TTK (Homo sapiens) (UniProt P33981); settings: at 1 µM;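 also: reported figures are mean TTK inhibition at 1 µM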
T4 sequence (whole entry): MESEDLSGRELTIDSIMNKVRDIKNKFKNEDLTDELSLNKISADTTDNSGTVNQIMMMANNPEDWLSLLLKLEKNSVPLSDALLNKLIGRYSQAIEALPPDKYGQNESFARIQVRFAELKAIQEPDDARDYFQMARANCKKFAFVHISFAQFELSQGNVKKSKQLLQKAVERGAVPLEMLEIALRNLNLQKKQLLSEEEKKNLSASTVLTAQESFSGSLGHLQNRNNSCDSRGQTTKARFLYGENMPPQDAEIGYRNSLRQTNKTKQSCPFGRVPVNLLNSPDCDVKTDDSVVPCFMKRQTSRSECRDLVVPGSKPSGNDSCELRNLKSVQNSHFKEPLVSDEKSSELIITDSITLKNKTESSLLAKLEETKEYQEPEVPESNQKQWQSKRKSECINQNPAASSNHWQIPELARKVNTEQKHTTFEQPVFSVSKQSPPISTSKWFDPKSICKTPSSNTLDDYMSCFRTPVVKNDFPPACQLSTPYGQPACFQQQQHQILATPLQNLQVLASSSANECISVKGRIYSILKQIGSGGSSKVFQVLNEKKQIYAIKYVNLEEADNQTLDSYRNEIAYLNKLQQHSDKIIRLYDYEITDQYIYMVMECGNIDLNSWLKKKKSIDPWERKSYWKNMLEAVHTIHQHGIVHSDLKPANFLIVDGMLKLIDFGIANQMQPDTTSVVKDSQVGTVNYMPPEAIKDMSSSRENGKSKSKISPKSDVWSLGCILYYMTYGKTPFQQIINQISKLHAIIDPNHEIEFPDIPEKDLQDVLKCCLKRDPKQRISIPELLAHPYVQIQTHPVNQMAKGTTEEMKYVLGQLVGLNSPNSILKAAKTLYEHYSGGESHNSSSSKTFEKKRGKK

[20] = target: T5, Aurora kinase A (Homo sapiens) (UniProt O14965); settings: at 0.1 µM;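 also: each reported value is a mean percent inhibition of Aurora-A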
T5 sequence (whole entry): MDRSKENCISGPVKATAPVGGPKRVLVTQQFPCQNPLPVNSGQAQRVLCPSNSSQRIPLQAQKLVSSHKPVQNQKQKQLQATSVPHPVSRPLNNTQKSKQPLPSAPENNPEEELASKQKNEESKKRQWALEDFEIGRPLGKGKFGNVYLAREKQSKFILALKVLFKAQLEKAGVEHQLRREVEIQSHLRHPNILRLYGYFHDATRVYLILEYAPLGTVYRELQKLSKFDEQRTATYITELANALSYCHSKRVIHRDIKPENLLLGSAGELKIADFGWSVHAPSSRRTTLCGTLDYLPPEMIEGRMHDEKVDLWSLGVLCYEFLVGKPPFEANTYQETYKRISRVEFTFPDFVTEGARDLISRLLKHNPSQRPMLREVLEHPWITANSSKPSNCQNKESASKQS

NT-3 growth factor receptor (Homo sapiens), sequence (Q16288 32-839 limits assumed): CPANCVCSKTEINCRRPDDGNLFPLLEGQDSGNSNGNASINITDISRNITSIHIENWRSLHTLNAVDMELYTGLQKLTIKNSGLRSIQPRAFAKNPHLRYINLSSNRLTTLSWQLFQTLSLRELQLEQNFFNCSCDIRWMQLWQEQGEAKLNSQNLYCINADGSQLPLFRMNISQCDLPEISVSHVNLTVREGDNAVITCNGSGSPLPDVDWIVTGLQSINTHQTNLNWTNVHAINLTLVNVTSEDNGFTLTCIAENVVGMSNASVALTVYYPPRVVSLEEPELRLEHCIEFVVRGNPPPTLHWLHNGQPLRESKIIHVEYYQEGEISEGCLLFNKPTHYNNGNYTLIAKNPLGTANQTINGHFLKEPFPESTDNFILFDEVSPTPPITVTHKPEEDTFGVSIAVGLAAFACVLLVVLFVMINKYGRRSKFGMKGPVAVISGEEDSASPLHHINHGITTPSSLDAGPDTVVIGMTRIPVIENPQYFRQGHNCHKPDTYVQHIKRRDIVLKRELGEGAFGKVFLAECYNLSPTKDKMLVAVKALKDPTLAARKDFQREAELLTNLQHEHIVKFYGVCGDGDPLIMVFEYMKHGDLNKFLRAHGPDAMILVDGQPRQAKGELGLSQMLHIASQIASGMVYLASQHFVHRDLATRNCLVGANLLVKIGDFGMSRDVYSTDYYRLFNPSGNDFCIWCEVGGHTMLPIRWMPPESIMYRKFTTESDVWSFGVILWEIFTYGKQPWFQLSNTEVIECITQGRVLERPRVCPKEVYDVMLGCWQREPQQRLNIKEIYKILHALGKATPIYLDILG
High affinity nerve growth factor receptor (Homo sapiens), sequence (P04629 33-796 limits assumed): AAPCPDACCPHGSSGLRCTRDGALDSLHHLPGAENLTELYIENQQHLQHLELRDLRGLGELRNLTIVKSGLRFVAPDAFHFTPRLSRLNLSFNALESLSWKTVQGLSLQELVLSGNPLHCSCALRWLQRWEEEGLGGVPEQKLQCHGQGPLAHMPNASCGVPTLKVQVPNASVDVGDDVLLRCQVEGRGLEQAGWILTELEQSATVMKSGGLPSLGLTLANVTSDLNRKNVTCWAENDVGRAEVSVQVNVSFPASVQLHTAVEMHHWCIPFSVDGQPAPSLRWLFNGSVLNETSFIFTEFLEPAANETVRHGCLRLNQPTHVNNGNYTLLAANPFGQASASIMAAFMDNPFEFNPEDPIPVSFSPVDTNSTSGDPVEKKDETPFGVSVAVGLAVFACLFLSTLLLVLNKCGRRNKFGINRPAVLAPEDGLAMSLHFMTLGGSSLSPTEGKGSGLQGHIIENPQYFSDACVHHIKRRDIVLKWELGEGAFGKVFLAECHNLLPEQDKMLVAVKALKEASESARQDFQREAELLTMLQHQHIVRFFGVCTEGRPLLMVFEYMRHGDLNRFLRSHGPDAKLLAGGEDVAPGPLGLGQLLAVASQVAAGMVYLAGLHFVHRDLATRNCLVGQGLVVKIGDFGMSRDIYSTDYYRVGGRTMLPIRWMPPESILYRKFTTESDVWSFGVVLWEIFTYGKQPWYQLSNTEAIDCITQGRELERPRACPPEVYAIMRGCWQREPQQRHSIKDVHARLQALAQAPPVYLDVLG
BDNF/NT-3 growth factors receptor (Homo sapiens), sequence (Q16620 32-822 limits assumed): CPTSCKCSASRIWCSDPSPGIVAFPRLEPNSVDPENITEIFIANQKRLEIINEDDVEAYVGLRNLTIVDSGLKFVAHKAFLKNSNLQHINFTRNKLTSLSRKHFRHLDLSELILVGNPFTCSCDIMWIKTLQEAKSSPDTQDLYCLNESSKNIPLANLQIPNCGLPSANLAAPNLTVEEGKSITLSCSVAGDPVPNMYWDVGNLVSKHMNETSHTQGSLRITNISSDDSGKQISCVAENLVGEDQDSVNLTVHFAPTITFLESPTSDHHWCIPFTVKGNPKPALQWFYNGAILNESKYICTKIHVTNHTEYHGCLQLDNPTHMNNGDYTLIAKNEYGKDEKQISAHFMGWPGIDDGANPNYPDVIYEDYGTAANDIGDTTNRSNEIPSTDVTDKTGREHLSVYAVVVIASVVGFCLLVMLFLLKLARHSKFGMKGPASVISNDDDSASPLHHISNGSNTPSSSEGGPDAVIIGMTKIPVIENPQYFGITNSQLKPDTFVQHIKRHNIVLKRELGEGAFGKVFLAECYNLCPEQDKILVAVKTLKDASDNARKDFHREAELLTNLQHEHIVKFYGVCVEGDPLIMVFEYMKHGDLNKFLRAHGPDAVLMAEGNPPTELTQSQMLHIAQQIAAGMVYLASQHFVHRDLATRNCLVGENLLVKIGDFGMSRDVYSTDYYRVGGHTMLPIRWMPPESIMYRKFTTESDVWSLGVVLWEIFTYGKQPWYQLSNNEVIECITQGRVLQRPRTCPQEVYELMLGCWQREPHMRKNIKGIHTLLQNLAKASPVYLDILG
Activated CDC42 kinase 1 (Homo sapiens), sequence (Q07912 whole entry, looked up): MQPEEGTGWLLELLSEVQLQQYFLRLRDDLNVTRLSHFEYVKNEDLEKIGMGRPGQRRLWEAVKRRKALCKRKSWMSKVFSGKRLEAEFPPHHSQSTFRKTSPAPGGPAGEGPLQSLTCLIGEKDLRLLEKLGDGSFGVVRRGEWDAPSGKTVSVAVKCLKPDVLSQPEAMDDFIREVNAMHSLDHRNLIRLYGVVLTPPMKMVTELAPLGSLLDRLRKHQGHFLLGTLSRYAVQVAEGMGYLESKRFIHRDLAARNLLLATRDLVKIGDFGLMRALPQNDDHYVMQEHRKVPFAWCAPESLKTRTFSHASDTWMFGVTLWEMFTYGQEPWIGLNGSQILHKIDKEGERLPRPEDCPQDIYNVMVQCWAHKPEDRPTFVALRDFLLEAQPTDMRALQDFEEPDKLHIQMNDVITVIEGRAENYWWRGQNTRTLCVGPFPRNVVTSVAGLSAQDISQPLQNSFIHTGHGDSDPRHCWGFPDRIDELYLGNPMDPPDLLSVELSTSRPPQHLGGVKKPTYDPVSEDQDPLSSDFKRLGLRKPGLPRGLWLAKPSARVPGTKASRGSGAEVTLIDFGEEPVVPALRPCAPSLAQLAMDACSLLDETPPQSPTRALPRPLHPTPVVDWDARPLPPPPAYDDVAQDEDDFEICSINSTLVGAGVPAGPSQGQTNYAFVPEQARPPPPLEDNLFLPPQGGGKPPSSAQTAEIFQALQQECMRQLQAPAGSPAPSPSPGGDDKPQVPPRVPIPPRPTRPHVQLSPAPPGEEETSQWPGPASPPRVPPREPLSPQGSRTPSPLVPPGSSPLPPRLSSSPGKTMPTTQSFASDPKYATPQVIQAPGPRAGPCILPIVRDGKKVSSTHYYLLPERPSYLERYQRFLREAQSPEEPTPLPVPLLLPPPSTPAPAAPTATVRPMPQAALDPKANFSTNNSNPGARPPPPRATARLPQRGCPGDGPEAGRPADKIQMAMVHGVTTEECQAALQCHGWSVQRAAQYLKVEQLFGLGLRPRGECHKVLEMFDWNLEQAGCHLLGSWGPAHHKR
Non-receptor tyrosine-protein kinase TYK2 (Homo sapiens), sequence (P29597 whole entry): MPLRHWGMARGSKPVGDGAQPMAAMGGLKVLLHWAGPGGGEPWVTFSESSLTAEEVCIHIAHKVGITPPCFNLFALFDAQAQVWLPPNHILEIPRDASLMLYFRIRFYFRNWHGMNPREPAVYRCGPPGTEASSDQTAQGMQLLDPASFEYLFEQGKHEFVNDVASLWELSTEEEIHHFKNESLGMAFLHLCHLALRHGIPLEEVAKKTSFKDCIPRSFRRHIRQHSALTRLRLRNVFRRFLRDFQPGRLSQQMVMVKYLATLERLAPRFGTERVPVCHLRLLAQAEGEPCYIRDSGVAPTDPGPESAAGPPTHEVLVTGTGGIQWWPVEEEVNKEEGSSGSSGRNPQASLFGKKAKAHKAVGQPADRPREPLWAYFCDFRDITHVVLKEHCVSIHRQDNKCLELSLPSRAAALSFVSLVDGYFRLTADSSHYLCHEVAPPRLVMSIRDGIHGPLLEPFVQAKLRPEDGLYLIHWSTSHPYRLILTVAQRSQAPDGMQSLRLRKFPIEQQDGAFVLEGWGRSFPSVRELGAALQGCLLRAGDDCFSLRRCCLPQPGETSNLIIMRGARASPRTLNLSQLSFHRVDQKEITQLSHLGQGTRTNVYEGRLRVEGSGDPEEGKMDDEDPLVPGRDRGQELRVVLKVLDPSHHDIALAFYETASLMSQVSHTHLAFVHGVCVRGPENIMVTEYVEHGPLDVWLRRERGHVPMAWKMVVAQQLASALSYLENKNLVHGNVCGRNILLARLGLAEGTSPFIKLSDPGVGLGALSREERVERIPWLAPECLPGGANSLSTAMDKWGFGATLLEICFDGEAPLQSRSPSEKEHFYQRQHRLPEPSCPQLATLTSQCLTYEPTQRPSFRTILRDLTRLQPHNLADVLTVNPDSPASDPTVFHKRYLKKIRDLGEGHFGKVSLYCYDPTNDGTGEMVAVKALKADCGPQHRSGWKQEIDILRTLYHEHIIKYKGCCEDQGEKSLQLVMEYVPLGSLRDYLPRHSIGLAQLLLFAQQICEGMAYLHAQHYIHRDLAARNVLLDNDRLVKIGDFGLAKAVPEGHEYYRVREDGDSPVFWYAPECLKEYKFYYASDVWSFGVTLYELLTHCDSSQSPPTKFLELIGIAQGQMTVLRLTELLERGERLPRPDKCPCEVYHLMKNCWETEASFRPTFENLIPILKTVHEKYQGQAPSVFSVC

Structure (SMILES)	inhibition [1] [%]	inhibition [2] [%]	inhibition [3] [%]	inhibition [4] [%]	inhibition [5] [%]	inhibition [6] [%]	inhibition [7] [%]	inhibition [8] [%]	inhibition [9] [%]	inhibition [10] [%]	inhibition [11] [%]	inhibition [12] [%]	inhibition [13] [%]	inhibition [14] [%]	inhibition [15] [%]	inhibition [16] [%]	inhibition [17] [%]	inhibition [18] [%]	inhibition [19] [%]	inhibition [20] [%]
CCn1cc(-c2ccnc3[nH]ccc23)c(-c2cccc(NC(=O)Nc3ccc(OCc4ccccc4)cc3)c2)n1	-2.75	-0.28	0.98	-0.17	6.2	1.05	11.2	-0.68	2.63	-1.48	-2.6	-2.42	-0.53	-0.62	8.83	-1.03	1.79	0.94	3.41	2.05
Fc1ccc(-c2cc(-c3c[nH]nc3-c3ccccn3)ccn2)cc1	-0.94	3.71	3.67	2.32	2.49	3.71	17.8	2.51	1.26	2.16	0.04	4.04	4.77	4.06	3.45	3.64	2.28	-1.71	9.65	3.15
NS(=O)(=O)c1ccc(Nc2ncc(-c3ccccc3)o2)cc1	-1.05	4.68	7.4	2.1	2.98	4.37	18.5	1.26	3.09	5.28	8.51	5.29	15.4	3.31	16.7	4.63	5.69	-1.15	13.2	8.3
Cc1ccc(O)cc1Nc1ccnc2cc(-c3ccccn3)ccc12	1.9	46	83.4	7.91	48.2	8.49	38.1	2.64	18	4	4.34	1.78	2.4	3.76	4.64	42	82.3	-4.79	7.97	2.82
Cc1ccc2c(-c3ccnc(Nc4ccccc4)n3)c(-c3ccc(F)cc3)nn2n1	-4.62	10.6	38.1	3.44	17.5	3.52	14.2	1.74	7.9	9	31.6	5.12	20.2	4.3	11.8	8.09	31.4	-4.65	6.11	3.75
CCN(CC)S(=O)(=O)c1ccc(OC)c(Nc2ncc(-c3ccccc3)o2)c1	-0.04	2.99	11.9	4.38	14	15.6	72.1	-0.01	1.62	4.25	41.5	5.72	41.5	4.27	35.2	3.92	24.9	-1.59	8.57	1.61
CN1CCC(n2cnc(-c3ccc(F)cc3)c2-c2ccnc(N)n2)CC1	-1.2	3.52	5.01	3.13	2.56	1.5	8.96	0.57	1.23	0.03	3.59	0.4	6.74	3.47	8.74	2.63	6.31	-2.21	-7.5	4.64
